Test [1] in a line: TOX21_p53_BLA_p2_viability: Viability Assessment in the Tox21 HCT-116 p53 Agonism Beta-lactamase Assay, Phase 2 (AID 2283591).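 Further: compound exposure lasted 16 h at 37 °C; actives lower the ATP signal meaning cytotoxicity.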 In a few lines: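 HCT116 p53-bla cells, 4000/well, dosed after 5 h plating (217-fold dilution of DMSO stocks) and incubated 16 h at 37C. Viability taken as cellular ATP by CellTiter-Glo luminescence after 30 min RT; signal loss marks cytotoxicity.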
Test [2] concerns the target Cellular tumor antigen p53 (Homo sapiens) (UniProt P04637). Put plainly: TOX21_p53_BLA_p2_ratio: Tox21 HCT-116 p53 Agonism Beta-lactamase Assay, Ratio, Phase 2 (AID 2283592). The gist of the method:
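Human colon HCT116 cells with an inducible p53 beta-lactamase reporter are exposed to test chemicals for 16 h at 37C. Reporter induction is read as the 460/530 nm emission ratio after CCF4-AM loading, normalized to DMSO.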

The nature of test [3]: TOX21_p53_BLA_p3_viability: Viability Assessment in the Tox21 HCT-116 p53 Agonism Beta-lactamase Assay, Phase 3 (AID 2283593).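 Further: cells exposed to compound for 16 h before reading.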 In a few lines:
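HCT116 cells, 4000/well, dosed 5 h after plating by pin transfer (217-fold dilution from DMSO stock) and incubated 16 h at 37C, 5% CO2. Viability read as ATP luminescence with CellTiter-Glo after 30 min at room temperature.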

In test [4] the target is Cellular tumor antigen p53 (Homo sapiens) (UniProt P04637). Put plainly: TOX21_p53_BLA_p3_ratio: Tox21 HCT-116 p53 Agonism Beta-lactamase Assay, Ratio, Phase 3 (AID 2283596). The gist of the method:
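HCT116 p53-bla cells (4000/well) given compound in DMSO (217-fold dilution) after 5 h, incubated 16 h at 37C. CCF4-AM substrate 2 h at room temperature; 460/530 nm emission ratio, gain fitted against DMSO.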

Test [5] can be described thus: TOX21_p53_BLA_p4_viability: Viability Assessment in the Tox21 HCT-116 p53 Agonism Beta-lactamase Assay, Phase 4 (AID 2283597).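 Further: hits lower the luminescence signal meaning cytotoxicity.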 In a few lines:
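Luminescent ATP readout (CellTiter-Glo, 30 min, room temperature) in the same wells as the p53 bla ratio. HCT116 cells were treated for 16 h at 37C with DMSO-dissolved compounds.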

Test [6] deals with Cellular tumor antigen p53 (Homo sapiens) (UniProt P04637). Put plainly: TOX21_p53_BLA_p5_ratio: Tox21 HCT-116 p53 Agonism Beta-lactamase Assay, Ratio, Phase 5 (AID 2283599). The gist of the method: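 HCT-116 p53-bla cells (4000/well) plated 5 h, dosed with compound (217-fold DMSO dilution) for 16 h at 37 C; CCF4-AM substrate 2 h at room temperature. Activity is the 460/530 nm emission ratio (405 nm excitation), fitted in gain-of-signal direction versus DMSO.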

A short description of test [7]: TOX21_p53_BLA_p5_viability: Viability Assessment in the Tox21 HCT-116 p53 Agonism Beta-lactamase Assay, Phase 5 (AID 2283600). The gist of the method: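 Seeded cells (4000/well) settle 5 h before compound addition. Plates then incubate 16 h at 37C, receive FRET substrate for 2 h, and finally CellTiter-Glo, with luminescence measured after a 30 min room-temperature incubation.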

The target of test [8] is Cellular tumor antigen p53 (Homo sapiens) (UniProt P04637). Put plainly: TOX21_p53_BLA_p4_ratio: Tox21 HCT-116 p53 Agonism Beta-lactamase Assay, Ratio, Phase 4 (AID 2283601). The gist of the method:
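HCT-116 p53 beta-lactamase reporter cells (4000/well) preincubated 5 h, then compound (217-fold dilution of DMSO stock) for 16 h at 37C. CCF4-AM substrate added 2 h at room temperature; 460/530 nm emission ratio fitted upward versus DMSO.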

The nature of test [9]: Tanguay_ZF_120hpf_MORT_legacy: (Legacy) Oregon State University Tanguay Lab 120 Hour Post-fertilization zebrafish Assay for Mortality (AID 2283633).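 On AC50: fitted as increase in binary mortality versus DMSO negative control.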 The gist of the method: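 Single dechorionated Tropical 5D embryos were held with test chemical (0.64% DMSO final) from 6 to 120 hpf at 28C under foil. Deaths at 24 or 120 hpf were recorded as binary calls, analysed for increase over DMSO controls.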

Test [10] in a line: Tanguay_ZF_120hpf_YSE_legacy: (Legacy) Oregon State University Tanguay Lab 120 Hour Post-fertilization zebrafish Assay for Yolk Sac Edema (AID 2283634).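 On AC50: actives raise the incidence of yolk sac edema above the DMSO baseline.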 The gist of the method:
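Single dechorionated embryos were held in sealed plates at 28C with test chemical (0.64% DMSO final) from 6 hpf until 120 hpf. Edema of the yolk sac was then recorded as a binary endpoint; non-mortality endpoints were skipped for dead embryos.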

The structures appear in SMILES notation. “And” between values parts separate entries of the source, which are not always exact repeats. Equal values may be shown once. Records with an inconclusive call do not appear. A structure can be active in one record and inactive in another. The source made the active and inactive calls. How the source made its calls: active means hit-call score of the fitted dose curve at least 0.9, where 1 is the maximum; inconclusive means response in the unintended direction; inactive means score below 0.9.

Cellular tumor antigen p53 (Homo sapiens), sequence (P04637 whole entry, looked up): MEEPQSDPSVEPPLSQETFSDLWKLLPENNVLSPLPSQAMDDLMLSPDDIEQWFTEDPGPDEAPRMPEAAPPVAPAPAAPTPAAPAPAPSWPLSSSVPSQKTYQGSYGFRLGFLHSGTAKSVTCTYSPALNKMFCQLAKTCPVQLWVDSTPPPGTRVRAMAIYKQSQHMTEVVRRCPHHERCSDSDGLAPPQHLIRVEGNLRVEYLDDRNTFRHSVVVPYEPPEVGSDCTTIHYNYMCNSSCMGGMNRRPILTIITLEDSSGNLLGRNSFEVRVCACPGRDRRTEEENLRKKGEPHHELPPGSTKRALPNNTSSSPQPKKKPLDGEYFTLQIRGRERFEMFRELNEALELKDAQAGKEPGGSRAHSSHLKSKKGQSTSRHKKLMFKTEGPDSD

On to `Cn1c(=O)c2c(ncn2C)n(C)c1=O`, for which the molecule was classed as inactive in test [1], in test [2], in test [3], in [4], in test [5] and in [6]. For the same molecule, the result in [7], in test [8], in test [9] and in test [10] was inactive.

For the molecule `O=P(OC(CCl)CCl)(OC(CCl)CCl)OC(CCl)CCl`, the outcome in test [1], in [2], in test [3], in test [4], in test [6] and in test [7] was inactive. In addition, the result in [8] and in test [9] was inactive. Further, the AC50 (as a rule, the concentration at which the activity in the assay is half-maximal) was 53.8 µM (active) in test [5] and 25.4 µM (active) in [10].

For `CC(C)c1cccc(C(C)C)c1N1C(=O)c2ccc(O)cc2C1=O`, the AC50 is 66.7 µM (active) in test [1]; 1.77 µM (active) in test [2]; 74.9 µM (active) in [3]; 68.4 µM (active) in [5]; 2.05 µM (active) in test [6]; 79 µM (active) in test [7]. The results for the AC50 in test [8] and in test [9] were 69.5 µM (active) and 26.9 µM (active), respectively. Further, the result in [4] and in test [10] was inactive.

As for `O=C(O)c1cc(N=Nc2ccc(S(=O)(=O)Nc3ccccn3)cc2)ccc1O`, the molecule was classed as inactive in test [1], in [2], in [3], in test [4], in test [5] and in [6]. In addition, the call in [7], in test [8], in test [9] and in [10] was inactive.

With `Cn1cnc([N+](=O)[O-])c1Sc1ncnc2nc[nH]c12`, the outcome in test [1], in [3], in test [5], in [7], in test [9] and in test [10] was inactive. Further, the AC50 in [2] is 18.9 µM (active) and 31.3 µM (active); in test [3], 4.91 µM (active); in [4], 30 µM (active) and 33.1 µM (active); in test [5], 1.62 µM (active); in test [6], 29.8 µM (active) and 34.8 µM (active); in test [8], 22.2 µM (active) and 34.3 µM (active).

For the molecule `CC1=CC(=O)CC(C)(C)C1`, the call in [1], in test [2], in [3], in test [4], in test [5] and in test [6] was inactive. For the same molecule, the molecule was classed as inactive in [7], in [8] and in [9].

Turning to `CC[C@H](C)C(=O)O[C@H]1C[C@@H](C)C=C2C=C[C@H](C)[C@H](CC[C@@H]3C[C@@H](O)CC(=O)O3)[C@H]21`, the concentration at half-maximal activity (AC50) in [1] is 44.6 µM (active); in test [2], 84.3 µM (active); in [3], 82.5 µM (active) and 35.6 µM (active); in test [5], 79.2 µM (active) and 27.4 µM (active); in test [6] it was 97.1 µM (active) and 37.7 µM (active); in [7], 91.2 µM (active) and 33.6 µM (active). The AC50 was 97.1 µM (active) in test [8] and 1.33 µM (active) in test [9]. The molecule was called inactive in test [1], in test [2], in test [3], in test [4], in test [5] and in test [6]. Also, the call in test [7], in [8] and in test [10] was inactive.

As to `Fc1ccccc1[C@@H](F)COC1CCC(Nc2ncnc3[nH]ncc23)CC1` (stereo partly specified), the molecule was classed as inactive in test [1], in test [2], in [3], in [4], in test [5] and in [6]. Besides, the molecule was called inactive in [7], in test [8] and in test [9]. Further, the half-maximal activity concentration (AC50) in test [10] is 23.9 µM (active).

For `COc1cccc(-c2ccc(/C=C\CN3CCCCCC3)cc2Cl)c1`, the concentration at half-maximal activity (AC50) in test [1] was 57.8 µM (active); in test [2], 70.5 µM (active); in [5] it was 52.5 µM (active); in test [8] it was 73.8 µM (active); in [9], 32.4 µM (active). Besides, the call in [3], in test [4], in [6], in [7] and in test [10] was inactive.

`CC(C)(O)c1coc(S(=O)(=O)NC(=O)Nc2c3c(cc4c2CCC4)CCC3)c1`: the outcome in test [1], in test [2], in test [3], in test [4], in test [5] and in [6] was inactive. For the same molecule, the outcome in test [7], in test [8], in [9] and in test [10] was inactive.

Turning to `CCC(C)(C)C(=O)O[C@H]1C[C@@H](C)C=C2C=C[C@H](C)[C@H](CC[C@@H]3C[C@@H](O)CC(=O)O3)[C@H]21`, the result in test [1], in test [2], in test [4], in test [6], in [7] and in test [8] was inactive. In addition, the AC50 is 75.7 µM (active) in test [3], 46.1 µM (active) in test [5], 1.45 µM (active) in [9] and 0.649 µM (active) in test [10].

As to `C[C@](N)(Cc1ccc(O)c(O)c1)C(=O)O`, the call in [1], in test [2], in [3], in [4], in [5] and in test [6] was inactive. Besides, the molecule was classed as inactive in test [7], in test [8], in [9] and in test [10].

With `Cc1ccc(N)cc1O`, the molecule was called inactive in test [1], in test [2], in [3], in test [4], in test [5] and in [6]. The outcome in [7], in test [8] and in [9] was inactive.

On to `O=c1n(CC2CO2)c(=O)n(CC2CO2)c(=O)n1CC1CO1` (stereo unspecified), for which the result in test [1], in test [3], in test [5], in test [7], in [9] and in test [10] was inactive. Also, the half-maximal activity concentration (AC50) in test [2] was 19.6 µM (active) and 9.81 µM (active) and 20.5 µM (active); in test [3], 74.3 µM (active); in test [4], 26.8 µM (active) and 19.6 µM (active); in [5], 51.2 µM (active); in test [6] it was 32.2 µM (active) and 10.7 µM (active) and 22.6 µM (active); in test [8], 33.7 µM (active) and 32.1 µM (active) and 23.5 µM (active).

Consider `Nc1cccc(N)c1`, for which the result in test [1], in [2], in [3], in test [4], in test [5] and in [6] was inactive. In addition, the outcome in test [7], in test [8], in test [9] and in test [10] was inactive.

Regarding `Cc1[nH]cnc1C[C@H]1CCc2c(C)c3ccccc3n2C1=O`, the call in [1], in [2], in test [3], in test [5], in [6] and in [7] was inactive. Also, the result in test [8], in [9] and in test [10] was inactive. The half-maximal activity concentration (AC50) was 63.9 µM (active) in test [4] and 41 µM (active) in [5].

With `CN(C)c1ccc(Cc2ccc(N(C)C)cc2)cc1`, the result in [1], in test [2], in [3], in [4], in test [5] and in [6] was inactive. The molecule was classed as inactive in test [7], in test [8], in [9] and in test [10].

In the case of `CCCCCCc1ccc(O)cc1O`, the concentration at half-maximal activity (AC50) in test [1] was 69.2 µM (active) and 73.3 µM (active); in [2] it was 53.5 µM (active) and 42.9 µM (active); in [3], 67.1 µM (active); in test [4], 63.9 µM (active); in test [5] it was 69.2 µM (active) and 73 µM (active); in test [6], 78.1 µM (active) and 68.4 µM (active). Also, the concentration at half-maximal activity (AC50) in test [7] was 74.9 µM (active); in test [8] it was 51.2 µM (active) and 63.3 µM (active) and 39.6 µM (active); in [9], 25.9 µM (active). For the same molecule, the outcome in test [2], in [3], in test [4], in test [5], in test [6] and in test [7] was inactive. Also, the call in test [10] was inactive.
